A short description of assay [1]: small molecules captured by biotinylated probe aFSTL3 – biochemical, small-molecule microarray, fluorescence 635/667, stem cell growth factor project, primary screen (AID 1064).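 Note: measures binding of the biotinylated anti-FSTL3 antibody to printed compounds.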 To be noted: higher = more signal.
Assay [2] in a line: binders from COS7 lysate, DM2A8 probe, primary screen, torsin A project, cell lysate, small-molecule microarray, fluorescence 635/667 (AID 1065). The conditions noted are these: higher = more signal, COS7 lysate expressing mutant human TOR1A.
The nature of assay [3]: small molecules captured by biotinylated probe aFGF2 – biochemical, small-molecule microarray, fluorescence 635/667, stem cell growth factor project, primary screen (AID 1067).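 Note: measures binding of biotinylated aFGF2 protein to printed compounds on slides; z-score merges feature fluorescence and signal-to-noise across triplicate slides.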 To be noted: higher = more signal.
A short description of assay [4]: small molecules captured by biotinylated probe aFGF10 – biochemical, small-molecule microarray, fluorescence 635/667, stem cell growth factor project, primary screen (AID 1071).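 Note: score merges 667 nm spot intensity and signal to noise from triplicate slides.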 The conditions noted are these: higher = more signal.
Assay [5] concerns the target Neurogenic locus notch homolog protein 2 (Homo sapiens) (UniProt Q04721). Description: small molecules binding Notch2 protein – biochemical, small-molecule microarray, 635 nm fluorescence, stem cell growth factors, primary screen (AID 1073). The conditions noted are these: higher = more signal.
Assay [6] has as its target Pro-neuregulin-1, membrane-bound isoform (Homo sapiens) (UniProt Q02297). Description: small molecules binding neuregulin-1 protein – biochemical, small-molecule microarray, fluorescence 635/667, psychiatric disease protein project, primary screen (AID 1075).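 Note: score combines 667 nm spot fluorescence with signal to noise.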 The conditions noted are these: NRG1 binding, 635 nm fluorescence, higher = more signal.
In assay [7] the test system is Neuregulin-1 EGF-like domain. Put plainly: small molecules binding NRG1 EGF domain – biochemical, small-molecule microarray, 635 nm fluorescence, primary screen (AID 1081).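 Note: binding of the protein to compounds printed on small-molecule microarray slides.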 The conditions noted are these: higher = more signal.
The nature of assay [8]: FRG1 expression reporter modulators in myotubes – cell-based, C2C12 myotubes, firefly/Renilla luciferase, luminescence, FRG1 inhibition for FSHD, primary screen (AID 1084). The conditions noted are these: FRG1 promoter luciferase, higher = more signal, called active from +8 up or from −8 down.
A short description of assay [9]: small molecules captured by biotinylated probe aFST – biochemical, small-molecule microarray, fluorescence 635/667, stem cell growth factor project, primary screen (AID 1086).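 Note: score merges 667 nm fluorescence with signal-to-noise of each printed compound spot.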 The conditions noted are these: higher = more signal.
The nature of assay [10]: binders of probe aHhip on microarray, primary screen, stem cell growth factor project, biochemical, small-molecule microarray, fluorescence 635/667 (AID 1087).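 Note: score merges spot fluorescence at 667nm with spot signal to noise ratio.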 The conditions noted are these: higher = more signal.

The structures appear in SMILES notation. Active and inactive are the calls of the source.

Sequence of Neurogenic locus notch homolog protein 2 (Homo sapiens) (Q04721 whole entry, looked up, canonical isoform): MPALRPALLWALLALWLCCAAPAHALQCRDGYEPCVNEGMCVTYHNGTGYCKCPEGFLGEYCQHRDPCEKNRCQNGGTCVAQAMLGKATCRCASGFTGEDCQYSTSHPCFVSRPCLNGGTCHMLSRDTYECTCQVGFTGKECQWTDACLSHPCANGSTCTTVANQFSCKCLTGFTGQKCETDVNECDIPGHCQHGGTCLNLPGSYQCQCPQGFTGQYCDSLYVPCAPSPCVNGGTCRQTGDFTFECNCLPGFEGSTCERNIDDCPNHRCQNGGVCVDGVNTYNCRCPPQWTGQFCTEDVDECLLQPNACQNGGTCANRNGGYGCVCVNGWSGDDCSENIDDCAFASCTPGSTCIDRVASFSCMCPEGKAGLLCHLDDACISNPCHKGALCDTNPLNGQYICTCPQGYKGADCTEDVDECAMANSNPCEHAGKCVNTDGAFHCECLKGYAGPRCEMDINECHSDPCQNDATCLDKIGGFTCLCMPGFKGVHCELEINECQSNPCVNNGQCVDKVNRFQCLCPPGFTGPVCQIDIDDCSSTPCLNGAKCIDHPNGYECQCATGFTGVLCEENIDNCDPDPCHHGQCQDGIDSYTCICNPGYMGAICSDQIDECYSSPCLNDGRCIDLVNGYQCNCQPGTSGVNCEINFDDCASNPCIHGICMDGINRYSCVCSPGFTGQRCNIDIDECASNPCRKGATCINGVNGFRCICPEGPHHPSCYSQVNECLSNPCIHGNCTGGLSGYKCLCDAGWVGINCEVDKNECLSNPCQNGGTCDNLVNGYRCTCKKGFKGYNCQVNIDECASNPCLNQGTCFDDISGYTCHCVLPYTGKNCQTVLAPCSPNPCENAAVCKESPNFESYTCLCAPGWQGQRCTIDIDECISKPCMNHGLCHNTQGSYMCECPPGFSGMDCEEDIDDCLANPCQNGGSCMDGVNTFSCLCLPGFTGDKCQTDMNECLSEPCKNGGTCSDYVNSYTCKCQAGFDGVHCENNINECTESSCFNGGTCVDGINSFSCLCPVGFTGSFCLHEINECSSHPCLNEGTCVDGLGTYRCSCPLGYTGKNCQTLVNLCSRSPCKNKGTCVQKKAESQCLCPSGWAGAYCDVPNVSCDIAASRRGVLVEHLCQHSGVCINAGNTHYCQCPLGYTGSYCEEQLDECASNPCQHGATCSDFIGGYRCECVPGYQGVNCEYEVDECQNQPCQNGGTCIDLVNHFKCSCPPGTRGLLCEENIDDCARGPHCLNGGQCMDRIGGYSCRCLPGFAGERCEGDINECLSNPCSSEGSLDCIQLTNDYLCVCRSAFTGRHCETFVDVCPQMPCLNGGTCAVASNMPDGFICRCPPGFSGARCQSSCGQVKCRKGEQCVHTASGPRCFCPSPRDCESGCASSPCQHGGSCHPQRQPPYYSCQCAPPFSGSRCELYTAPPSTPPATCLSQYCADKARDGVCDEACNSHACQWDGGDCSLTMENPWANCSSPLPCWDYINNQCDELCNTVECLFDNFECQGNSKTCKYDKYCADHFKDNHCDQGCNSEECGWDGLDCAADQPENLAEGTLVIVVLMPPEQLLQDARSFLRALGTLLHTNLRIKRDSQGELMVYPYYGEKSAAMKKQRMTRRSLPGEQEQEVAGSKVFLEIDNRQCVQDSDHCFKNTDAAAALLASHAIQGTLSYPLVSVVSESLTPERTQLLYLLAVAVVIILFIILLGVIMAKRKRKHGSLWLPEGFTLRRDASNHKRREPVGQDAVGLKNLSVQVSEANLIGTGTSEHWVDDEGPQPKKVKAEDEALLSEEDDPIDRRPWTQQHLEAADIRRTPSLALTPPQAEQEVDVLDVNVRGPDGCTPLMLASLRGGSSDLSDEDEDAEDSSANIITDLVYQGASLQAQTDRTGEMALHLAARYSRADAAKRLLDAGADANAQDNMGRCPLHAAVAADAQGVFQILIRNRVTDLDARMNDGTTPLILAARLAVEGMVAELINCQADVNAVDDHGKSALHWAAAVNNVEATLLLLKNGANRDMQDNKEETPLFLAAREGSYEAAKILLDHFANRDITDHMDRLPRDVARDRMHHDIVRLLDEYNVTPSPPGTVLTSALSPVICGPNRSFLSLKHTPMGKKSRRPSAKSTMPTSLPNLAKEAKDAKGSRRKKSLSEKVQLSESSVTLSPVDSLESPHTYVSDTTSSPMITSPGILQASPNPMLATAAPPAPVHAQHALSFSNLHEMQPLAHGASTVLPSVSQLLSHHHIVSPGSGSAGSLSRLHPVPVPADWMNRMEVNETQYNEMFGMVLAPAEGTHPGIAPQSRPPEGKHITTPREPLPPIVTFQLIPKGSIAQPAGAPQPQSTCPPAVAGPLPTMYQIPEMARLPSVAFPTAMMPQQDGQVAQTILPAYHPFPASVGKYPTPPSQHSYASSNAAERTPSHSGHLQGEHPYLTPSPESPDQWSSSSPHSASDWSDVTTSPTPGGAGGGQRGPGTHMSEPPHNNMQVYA
Sequence of Pro-neuregulin-1, membrane-bound isoform (Homo sapiens) (Q02297 whole entry, looked up, the tested form may be a part, canonical isoform): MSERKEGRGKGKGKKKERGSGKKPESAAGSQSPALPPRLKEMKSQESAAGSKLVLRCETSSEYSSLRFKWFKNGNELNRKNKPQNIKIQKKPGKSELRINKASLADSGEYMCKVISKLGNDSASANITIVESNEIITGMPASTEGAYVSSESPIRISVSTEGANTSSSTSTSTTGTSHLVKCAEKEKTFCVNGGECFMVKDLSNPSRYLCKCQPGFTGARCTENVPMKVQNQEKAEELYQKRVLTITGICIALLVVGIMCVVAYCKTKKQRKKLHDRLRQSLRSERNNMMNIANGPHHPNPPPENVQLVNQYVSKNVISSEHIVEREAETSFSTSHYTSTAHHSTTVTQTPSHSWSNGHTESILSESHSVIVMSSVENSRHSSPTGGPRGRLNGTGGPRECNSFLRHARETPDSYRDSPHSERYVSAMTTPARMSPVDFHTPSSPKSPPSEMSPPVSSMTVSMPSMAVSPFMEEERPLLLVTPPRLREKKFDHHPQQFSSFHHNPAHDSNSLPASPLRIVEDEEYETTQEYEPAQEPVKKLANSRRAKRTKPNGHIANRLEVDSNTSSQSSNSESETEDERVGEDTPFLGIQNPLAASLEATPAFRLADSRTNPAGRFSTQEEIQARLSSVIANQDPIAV

`C[C@]1(C(=O)NCCN2CCOCC2)c2ccccc2C(=O)N(Cc2ccccc2)[C@H]1c1ccc(CO)cc1`: the composite z-score in assay [1] was -0.0452; in [2] it was 0.789; in [3], 0.0008; in assay [4], -0.425; in [5] it was -0.522; in [6] it was 1.35. The composite z-score was 1.26 in assay [7], -0.352 in assay [9] and -0.0346 in assay [10]. The z-score in assay [8] was -0.351 (inactive).
Regarding `C=C(CCCC)/C(=C/C[C@H](OC(=O)c1ccncc1)c1cccc(OCCO)c1)c1cc(C(=O)OC)ccc1OC`, the composite z-score in assay [1] was -0.195; in assay [2], 0.422; in assay [3] it was 0.0346; in [4] it was 1.05; in [5] it was -0.0883; in assay [6], 0.0742. Also, the results for the composite z-score in [7], in assay [9] and in assay [10] were 0.952, 0.104 and 0.0854, respectively. Further, the z-score in [8] is 5.01 (inactive).
For `CSCC[C@@H]1NC(=O)CC=C[C@@H](C)COC(=O)[C@H](CCSC)NC(=O)CC=C[C@@H](C)COC1=O`, the composite z-score was -0.678 in assay [1]; 1.31 in assay [2]; -0.127 in [3]; 0.0086 in [4]; -0.121 in [5]; -0.283 in assay [6]. Besides, the composite z-score is -0.26 in assay [7], -0.15 in assay [9] and 0.0578 in [10]. Also, the z-score in assay [8] is -0.889 (inactive).
As to `CO[C@H]1COC(=O)[C@H](CCSC)NC(=O)CC=C[C@@H](C)COC(=O)[C@@H](OCc2ccccc2)C=C[C@@H]1C`, the composite z-score in assay [1] was -0.929; in [2] it was 2.45; in assay [3], -0.294; in assay [4], -0.226; in [5], -0.206; in assay [6] it was -0.37. Besides, the composite z-score in assay [7] was 0.782; in [9], -0.327; in [10], -0.0047. The z-score in assay [8] is -0.592 (inactive).
With `Cc1cc(C)c(C(O)C2C=CC3C(=O)N(C)C(=O)C3N2N2CCCCC2)c(C)c1` (stereo not given), the composite z-score in [1] is 0.0308; in [2], 0.563; in assay [3] it was 0.205; in assay [4], 1.02; in assay [5], 1.69; in assay [6], 0.918. In addition, the results for the composite z-score in assay [7], in assay [9] and in assay [10] were 1.3, 1.27 and -0.206, respectively. The z-score in assay [8] was 0.251 (inactive).
Turning to `CO[C@H]1COC(=O)[C@@H](C)NC(=O)CC=C[C@@H](C)[C@H](OC)COC(=O)CC=C[C@@H]1C`, the composite z-score in [1] is -0.691; in [2] it was 1.95; in assay [3] it was -0.229; in assay [4], -0.895; in [5], -1.41; in assay [6] it was -0.615. For the same compound, the composite z-score in assay [7] is 0.479; in assay [9], -0.0849; in assay [10], 0.0596. The z-score in [8] is -1.32 (inactive).
For `CCCN1C(=O)[C@@]2(CCS(=O)(=O)c3ccccc3)N=C(c3ccc(OCCCO)cc3)O[C@H]2c2ccccc21`, the composite z-score in [1] was determined as 0.309; in [2], 0.437; in assay [3], 0.0127; in assay [4], 0.136; in assay [5], 0.728; in assay [6], 1.72. Also, the composite z-score in assay [7] is 1.36; in assay [9] it was 0.328; in assay [10], 0.0722. Moreover, the z-score in assay [8] is -3.15 (inactive).
Turning to `C=C(CCCC)/C(=C/C[C@@H](OC(=O)c1ccncc1)c1ccc(CO)o1)c1cnc2ccccc2c1`, the composite z-score in assay [1] was -0.297; in assay [2] it was 0.702; in [3], 0.0263; in assay [4], 1.08; in [5], 1.59; in [6] it was 0.786. Also, the composite z-score in [7] was found to be 0.743; in assay [9], 0.972; in assay [10], 0.224. In assay [8], the z-score is -0.452 (inactive).
For `C[N+](C)(C)CCCCNC(=O)[C@H]1C[C@H]2C(=O)NCC(=O)N2[C@H]1c1cccc(OCCO)c1`, the composite z-score was -0.514 in [1]; 2.35 in assay [2]; -0.0375 in assay [3]; 1.15 in [4]; 0.0841 in assay [5]; 0.309 in [6]. For the same compound, the composite z-score came out at 1.43 in [7], 0.533 in assay [9] and 0.245 in [10]. Moreover, in [8], the z-score was 1.73 (inactive).
As for `C=CCNC(=O)[C@@H]1[C@H]2C(=O)O[C@H](c3ccccc3)[C@H](c3ccccc3)N2[C@H](c2ccc(OCCO)cc2)[C@@]12C(=O)N(C(=O)OCCOC)c1ccc(C#CC3(O)CCCCCC3)cc12`, the composite z-score in assay [1] was 1.33; in assay [2], 1.16; in assay [3] it was 0.126; in assay [4], 0.552; in assay [5] it was 1.42; in assay [6], 0.508. The composite z-score is 1.03 in assay [7], 0.624 in assay [9] and -0.322 in assay [10]. Besides, the z-score in [8] is 0.132 (inactive).
On to `[N-]=[N+]=NCc1ccccc1[C@H]1OC(c2ccc(OCCCO)cc2)=N[C@@]1(Cc1ccccc1N=[N+]=[N-])C(=O)NCc1ccccc1`, for which the composite z-score in assay [1] came to 0.817; in assay [2], 0.155; in assay [3], 0.0308; in assay [4] it was 0.622; in assay [5], 1.28; in assay [6] it was 0.408. The composite z-score came out at 0.807 in [7], 0.939 in assay [9] and 0.0595 in assay [10]. In assay [8], the z-score was -1.35 (inactive).
Regarding `CCCCO[C@H]1C[C@H]2C(Br)=C[C@@]1(CO)C(=O)[C@]21CO1`, the composite z-score in assay [1] is -0.599; in [2], 0.407; in assay [3] it was -0.0785; in assay [4], -0.367; in assay [5] it was -0.0029; in [6] it was -0.534. For the same compound, the values for the composite z-score in assay [7], in [9] and in assay [10] were -0.802, 0.162 and -0.156, respectively. In assay [8], the z-score was 0.715 (inactive).

(Values after PubChem BioAssay.)
